Measured values taken from PubChem BioAssay (EPA / NIEHS).
The source made the active and inactive calls. The calls were made as follows: active = hit-call score of the fitted dose curve at least 0.9, where 1 is the maximum; inactive = score below 0.9.

Key:
Conditions in all cases: mRNA level, 48 h; actives raise or lower the signal
[1] = read-out: Glutamate-cysteine ligase regulatory (GCLM), GCLM (gene 2730); assay: LTEA_HepaRG_GCLM: Life Technologies and Expression Analysis (LTEA) Assay for Glutamate-cysteine ligase regulatory (GCLM) using HepaRG (AID 2283500)
Procedure, shortened: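 Cells were plated, cultured 48 h, switched to serum-free induction medium, then dosed in duplicate for 48 h at eight half-log concentrations up to 100 uM. RNA was then profiled by qRT-PCR; gain or loss versus DMSO was fitted.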

[2] = read-out: Glutathione S-transferase M3 (GSTM3), GSTM3 (gene 2947); assay: LTEA_HepaRG_GSTM3: Life Technologies and Expression Analysis (LTEA) Assay for Glutathione S-transferase M3 (GSTM3) using HepaRG (AID 2283501)
Procedure, shortened: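 qRT-PCR read-out of GSTM3 transcript, normalized to three housekeeping genes, from human HepaRG cells after 48 h chemical exposure. Eight-point half-log series, top 100 uM, 0.5% DMSO vehicle; gain or loss fitted relative to DMSO baseline.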

[3] = read-out: Heat shock 70 kDa protein 1 (HSPA1A), gene 3303; assay: LTEA_HepaRG_HSPA1A: Life Technologies and Expression Analysis (LTEA) Assay for Heat shock 70 kDa protein 1 (HSPA1A) using HepaRG (AID 2283502)
Procedure, shortened: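 Readout is HSPA1A transcript level by microfluidic qRT-PCR, normalized to three housekeeping genes and analysed for gain or loss of signal relative to 0.5% DMSO. Human HepaRG cultures received test chemicals for 48 h at up to 100 uM.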

[4] = read-out: Hypoxia-inducible factor 1-alpha (Homo sapiens) (UniProt Q16665); assay: LTEA_HepaRG_HIF1A: Life Technologies and Expression Analysis (LTEA) Assay for Hypoxia-inducible factor 1 (HIF1A) Trancription factor using HepaRG (AID 2283503)
Procedure, shortened: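 Differentiated HepaRG cells in serum-free induction medium exposed 48 h, in duplicate, to 8-point half-log series from 100 uM in 0.5% DMSO. HIF1A mRNA measured by TaqMan qRT-PCR, normalized to ACTB/GAPDH/POLR2A, fitted bidirectionally versus DMSO.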

[5] = read-out: 3-Hydroxy-3-Methylglutaryl-CoA Synthase 2 (HMGCS2), HMGCS2 (gene 3158); assay: LTEA_HepaRG_HMGCS2: Life Technologies and Expression Analysis (LTEA) Assay for 3-Hydroxy-3-Methylglutaryl-CoA Synthase 2 (HMGCS2) using HepaRG (AID 2283504)
Procedure, shortened: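 qRT-PCR read-out of HMGCS2 transcript, normalised to three housekeeping genes, in HepaRG cells after 48 h chemical exposure. Eight-point curves from 100 uM, half-log dilutions, 0.5% DMSO vehicle; gain or loss fitted relative to DMSO baseline.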

[6] = read-out: HGF (gene 3082); assay: LTEA_HepaRG_HGF: Life Technologies and Expression Analysis (LTEA) Assay for Hepatocyte Growth Facto (HGF) using HepaRG (AID 2283505)
Procedure, shortened: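 HepaRG, 48 h dosing, 8-pt half-log series from 100 uM in 0.5% DMSO, duplicates. Readout: TaqMan qRT-PCR of HGF mRNA, housekeeping-normalized; bidirectional curve fit vs DMSO baseline.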

[7] = read-out: Intercellular Adhesion Molecule 1 (ICAM1), ICAM1 (gene 3383); assay: LTEA_HepaRG_ICAM1: Life Technologies and Expression Analysis (LTEA) Assay for Intercellular Adhesion Molecule 1 (ICAM1) using HepaRG (AID 2283507)
Procedure, shortened: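 HepaRG, 48 h exposure, 8-pt half-log series from 100 uM, 0.5% DMSO vehicle, duplicates. Readout: TaqMan qRT-PCR mRNA, housekeeping-normalized (ACTB/GAPDH/POLR2A). Bidirectional curve fit vs DMSO baseline.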

[8] = read-out: Insulin-like growth factor-binding protein 1 (IGFBP1), IGFBP1 (gene 3484); assay: LTEA_HepaRG_IGFBP1: Life Technologies and Expression Analysis (LTEA) Assay for Insulin-like growth factor-binding protein 1 (IGFBP1) using HepaRG (AID 2283508)
Procedure, shortened: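 qRT-PCR mRNA read-out (TaqMan, Fluidigm array), normalised to three housekeeping genes; HepaRG cells, 48 h exposure, 8-pt half-log series from 100 uM, 0.5% DMSO vehicle; bidirectional curve fit vs DMSO baseline.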

[9] = read-out: Interleukin 6 (IL6), IL6 (gene 3569); assay: LTEA_HepaRG_IL6: Life Technologies and Expression Analysis (LTEA) Assay for Interleukin 6 (IL6) using HepaRG (AID 2283509)
Procedure, shortened: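 HepaRG, ~100,000 cells/well, 48 h pre-culture; serum-free induction medium; cmpd 8-pt half-log from 100 uM, 0.5% DMSO, duplicate, 48 h. Lysis in RLT, TaqMan qRT-PCR; gain or loss vs DMSO.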

[10] = read-out: Interleukin 6 Receptor (IL6R), IL6R (gene 3570); assay: LTEA_HepaRG_IL6R: Life Technologies and Expression Analysis (LTEA) Assay for Interleukin 6 Receptor (IL6R) using HepaRG (AID 2283510)
Procedure, shortened: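 Readout is IL6R transcript level by TaqMan qRT-PCR, normalized to three housekeeping genes and fitted bidirectionally against 0.5% DMSO controls. Human HepaRG cells received chemicals for 48 h in serum-free induction medium, highest concentration 100 uM.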

[11] = read-out: Potassium channel subfamily K member 1 (KCNK1), KCNK1 (gene 3775); assay: LTEA_HepaRG_KCNK1: Life Technologies and Expression Analysis (LTEA) Assay for Potassium channel subfamily K member 1 (KCNK1) using HepaRG (AID 2283511)
Procedure, shortened: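 Gain or loss of KCNK1 mRNA is the read-out, quantified by qRT-PCR against three housekeeping genes after 48 h chemical treatment of human HepaRG liver cells. Concentrations ran from 100 uM downward in half-log steps, vehicle 0.5% DMSO.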

[12] = read-out: Keratin 19 (KRT19), KRT19 (gene 3880); assay: LTEA_HepaRG_KRT19: Life Technologies and Expression Analysis (LTEA) Assay for Keratin 19 (KRT19) using HepaRG (AID 2283512)
Procedure, shortened: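 HepaRG, 48 h chemical exposure, 8-pt half-log CRC from 100 uM, 0.5% DMSO vehicle, duplicates. Readout: TaqMan qRT-PCR of KRT19 mRNA, housekeeping-normalized (ACTB/GAPDH/POLR2A). Bidirectional fit vs DMSO baseline.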

[13] = read-out: JUN Transcription Factor, JUN (gene 3725); assay: LTEA_HepaRG_JUN: Life Technologies and Expression Analysis (LTEA) Assay for JUN Transcription Factor using HepaRG (AID 2283513)
Procedure, shortened: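 Cells plated 48 h, medium switched to serum-free induction medium, then dosed 48 h (100 uM top, half-log dilutions, 0.5% DMSO). RNA isolated; JUN measured by qRT-PCR against three housekeeping genes; gain or loss fitted relative to DMSO.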

[14] = read-out: Lipase C (LIPC), LIPC (gene 3990); assay: LTEA_HepaRG_LIPC: Life Technologies and Expression Analysis (LTEA) Assay for Lipase C (LIPC) using HepaRG (AID 2283514)
Procedure, shortened: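 Read-out is LIPC transcript level by TaqMan qRT-PCR, normalized to three housekeeping genes, after 48 h chemical treatment of human HepaRG liver cells. Curves span eight concentrations topping at 100 uM; activity in either direction scored relative to 0.5% DMSO.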

[15] = read-out: Lipoprotein lipase (LPL), LPL (gene 4023); assay: LTEA_HepaRG_LPL: Life Technologies and Expression Analysis (LTEA) Assay for Lipoprotein lipase (LPL) using HepaRG (AID 2283515)
Procedure, shortened: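 Read-out is LPL transcript level by qRT-PCR, normalized to three housekeeping genes and fitted bidirectionally against the DMSO control. Human HepaRG cells received chemicals for 48 h at up to 100 uM.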

[16] = read-out: MicroRNA 122 (MIR122), gene 406906; assay: LTEA_HepaRG_MIR122: Life Technologies and Expression Analysis (LTEA) Assay for MicroRNA 122 (MIR122) using HepaRG (AID 2283516); also: the transcript read is the microRNA miR-122
Procedure, shortened: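 HepaRG plated 48 h, switched to serum-free induction medium, then treated in duplicate for 48 h (100 uM top, half-log steps, 0.5% DMSO vehicle). RNA isolated, qRT-PCR performed, concentration-response fitted both directions relative to DMSO.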

[17] = read-out: matrix metalloproteinase-10 (MMP10), MMP10 (gene 4319); assay: LTEA_HepaRG_MMP10: Life Technologies and Expression Analysis (LTEA) Assay for matrix metalloproteinase-10 (MMP10) using HepaRG (AID 2283517)
Procedure, shortened: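 Gain or loss of MMP10 mRNA is fitted relative to the 0.5% DMSO vehicle. The human hepatic line HepaRG receives a 48-hour serum-free exposure, in duplicate, with a maximum concentration of 100 uM.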

[18] = read-out: MYC, MYC (gene 4609); assay: LTEA_HepaRG_MYC: Life Technologies and Expression Analysis (LTEA) Assay for MYC using HepaRG (AID 2283518)
Procedure, shortened: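 qRT-PCR read-out of MYC transcript (Fluidigm TaqMan, housekeeping-normalized) after 48 h chemical exposure of HepaRG cells; eight concentrations, top 100 uM, half-log steps. Bidirectional curve fitting against 0.5% DMSO vehicle baseline.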

[19] = read-out: matrix metalloproteinase-3 (MMP3), MMP3 (gene 4314); assay: LTEA_HepaRG_MMP3: Life Technologies and Expression Analysis (LTEA) Assay for matrix metalloproteinase-3 (MMP3) using HepaRG (AID 2283519)
Procedure, shortened: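 HepaRG, human; 48 h dosing, 8 conc. (max 100 uM, half-log), duplicate, 0.5% DMSO. Readout: MMP3 transcript by Fluidigm TaqMan qRT-PCR, ACTB/GAPDH/POLR2A-normalised. Gain or loss fitted vs DMSO.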

[20] = read-out: Paternally Expressed 10 (PEG10), PEG10 (gene 23089); assay: LTEA_HepaRG_PEG10: Life Technologies and Expression Analysis (LTEA) Assay for Paternally Expressed 10 (PEG10) using HepaRG (AID 2283520)
Procedure, shortened: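 HepaRG, 48 h post-plating → serum-free induction medium → 48 h chemical exposure (duplicate, 8-pt, max 100 uM, half-log, 0.5% DMSO) → lysis in RLT → TaqMan qRT-PCR for PEG10, ACTB/GAPDH/POLR2A normalisation.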

Measured: outcome

Hypoxia-inducible factor 1-alpha (Homo sapiens), sequence (Q16665 whole entry, looked up): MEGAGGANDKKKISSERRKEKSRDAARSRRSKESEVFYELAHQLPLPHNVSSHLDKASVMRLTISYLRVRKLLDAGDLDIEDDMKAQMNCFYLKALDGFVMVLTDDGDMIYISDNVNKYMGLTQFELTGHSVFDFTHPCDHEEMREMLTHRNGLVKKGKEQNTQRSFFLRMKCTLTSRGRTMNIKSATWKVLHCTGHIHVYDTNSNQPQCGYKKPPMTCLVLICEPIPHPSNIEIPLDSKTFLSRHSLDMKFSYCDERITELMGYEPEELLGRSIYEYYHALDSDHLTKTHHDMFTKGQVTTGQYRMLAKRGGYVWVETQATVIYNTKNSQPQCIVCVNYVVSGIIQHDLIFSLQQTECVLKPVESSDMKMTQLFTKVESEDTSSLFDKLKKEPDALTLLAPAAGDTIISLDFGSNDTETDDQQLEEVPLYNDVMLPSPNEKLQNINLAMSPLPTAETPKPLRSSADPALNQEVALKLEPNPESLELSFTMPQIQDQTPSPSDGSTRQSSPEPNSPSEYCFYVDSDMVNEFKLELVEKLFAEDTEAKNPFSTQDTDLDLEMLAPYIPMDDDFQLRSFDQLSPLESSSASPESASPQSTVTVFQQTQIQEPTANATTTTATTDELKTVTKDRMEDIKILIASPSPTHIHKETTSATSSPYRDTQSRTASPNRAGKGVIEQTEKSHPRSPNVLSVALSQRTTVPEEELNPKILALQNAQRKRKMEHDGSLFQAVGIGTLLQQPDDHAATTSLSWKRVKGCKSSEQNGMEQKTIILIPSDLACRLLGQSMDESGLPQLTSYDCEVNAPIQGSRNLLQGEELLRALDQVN

CS(=O)(=O)OCCCCOS(C)(=O)=O
inactive: all assays above
